Results reported in PubChem BioAssay (NCATS).
Records with an inconclusive call do not appear. Calls of active or inactive are those of the source. Calls come from the whole dose curve; as a rule, active = well fitted cell-killing curve with a large enough effect; inconclusive = small, poorly fitted or top-dose-only effect; inactive = flat fitted curve, though single readings scatter.

Experiment: qHTS of pediatric cancer cell lines to identify multiple opportunities for drug repurposing: Primary screen for Rh18 cells (AID 1347102); note: nearly all actives have a fitted effect of over 65% in size
Conditions: Rh18 rhabdomyosarcoma viability, CellTiter-Glo luminescence, 48 h; series mostly up to 46 µM; activity change, negative = cytotoxic: at the top concentration
Excerpt: Drug repurposing or repositioning has been offered as a strategy for drug development in oncology programs. This approach has special potential for childhood cancers and other rare or orphan diseases, where the expected return on new drug development has been a disincentive to pharmaceuticals.
In this project we exploit the poly-pharmacology of drugs to discover new indications via phenotypic screening of a panel of 19 well-characterized cell lines derived from solid tumors seen in children and adolescents. The goal is to identify approved drugs with previously unrecognized anticancer properties that has the potential to reveal new mechanisms and biological processes involved in carcinogenesis or drug resistance. We employed a titration-based paradigm (quantitative high-throughput screening or qHTS), where all compounds were tested at multiple concentrations for their effect on cell viability. Concentration-response curves (CRCs) were derived directly from the primary screen, and both potency and efficacy values were used to identify compounds with robust bioactivity profiles. We screened the NIH Chemical Genomics Center (NCGC) Pharmaceutical Collection (NPC) and Mechanism Interrogation Plate (MIPE) small molecule collections of approved and investigational compounds against these cell lines; and measured metabolically active cells after 48 hours of compound treatment as a proxy for cell viability.
Assay Submitter: Nathalia J. Martinez, National Center for Advancing Translational Sciences, National Institutes of Health, Rockville, MD, USA; email: natalia.martinez@nih.gov
[1] Shen, M et al. Quantitative high-throughput phenotypic screening of pediatric cancer cell lines identifies multiple opportunities for drug repurposing. Oncotarget 2017 Dec 19;9(4):4758-4772. PMID 29435139.
The cells were obtained from University of North Carolina (UNC), Pediatric Preclinical Testing Program (PPT), and Coriell Institute (CI).
qHTS cell viability assay:
Cells were assayed in growth media at a density of 500-1,000 cells/well. Five microliters of cells were dispensed into 1,536-well, white, solid-bottom, TC-treated plates (Greiner Bio One) using a multidrop dispenser and incubated at 37 degrees C, 5% CO2, under a humidified atmosphere for 5 hours. Twenty-three nanoliters of compounds and controls (neutral control DMSO or positive control bortezomib at final concentration of 2.3 µM) were subsequently transferred by Kalypsys pintool. For primary screens, the MIPE collection was tested at 11-point dilutions (final concentrations range from 0.78 nM to 46 µM) and the NPC collection at 8-point dilutions (final concentrations range from 0.59 nM to 46 µM). Compounds tested in follow-up screens were assayed at 11-point dilutions. Cells were incubated for 48 hours, followed by addition of 3 µL of CellTiter-Glo (Promega). After a 15 min incubation at room temperature, samples were analyzed for luminescence intensity using a ViewLux High-throughput CCD imager equipped with clear filters.
% is set by controls: 0 for no effect and ±100 for the full control effect; potency is the fitted concentration of half-maximal effect.

Structure (SMILES) | activity change, negative = cytotoxic | Potency
COc1cc2cc(c1Cl)N(C)C(=O)C[C@H](OC(=O)C(C)C)[C@]1(C)O[C@H]1[C@H](C)[C@@H]1C[C@@](O)(NC(=O)O1)[C@H](OC)C=CC=C(C)C2 | -26.2% (inactive) | 
Oc1ccc2c3c1O[C@H]1c4[nH]c5c(c4C[C@@]4(O)[C@@H](C2)N(CC2CC2)CC[C@]314)C[C@@]1(O)[C@H]2Cc3ccc(O)c4c3[C@@]1(CCN2CC1CC1)[C@H]5O4 | 11.5% (inactive) | 
CC1=NN=C(c2ccc(N)cc2)c2cc3c(cc2C1)OCO3 | -1.42% (inactive) | 
O=C(O)CCCOc1ccc(Cl)cc1Cl | 9.43% [at 92.7 µM] (inactive) | 
C=C[C@@H]1CN2CCC1C[C@H]2[C@H](O)c1ccnc2ccccc12 (stereo not given in full) |  | 23.5 µM (active)
O=C(O)COc1ccccc1 | 23.3% (inactive) | 
Clc1ccccc1C(c1ccccc1)(c1ccccc1)n1cccn1 | 11.6% (inactive) | 
CN(C)[C@@H]1C(=O)C(C(N)=O)=C(O)[C@@]2(O)C(=O)C3=C(O)c4c(O)cccc4[C@@](C)(O)[C@H]3[C@H](O)[C@@H]12 | 9.37% (inactive) | 
Cc1c(N)nc([C@H](CC(N)=O)NC[C@@H](N)C(N)=O)nc1C(=O)N[C@H](C(=O)N[C@@H](C)[C@H](O)[C@@H](C)C(=O)N[C@@H](C(=O)NCCc1nc(-c2nc(C(=O)NCCC[S+](C)C)cs2)cs1)[C@@H](C)O)C(O[C@H]1O[C@H](CO)[C@H](O)[C@@H](O)[C@@H]1O[C@H]1O[C@H](CO)[C@@H](O)[C@H](OC(N)=O)[C@H]1O)c1cnc[nH]1 (stereo not given in full) | -21.6% (inactive) | 
CN(C)NC(=O)CCC(=O)O | 0.852% (inactive) | 
C[C@]12Cc3cn[nH]c3C[C@@H]1CC[C@@H]1[C@H]2CC[C@@]2(C)[C@H]1CC[C@]2(C)O | -9.59% (inactive) | 
C#C[C@]1(O)C=C[C@@H]2[C@@H]3CCC4=CC(=O)CC[C@@H]4[C@H]3CC[C@@]21CC | 4.37% (inactive) | 
O=C(Nc1ccccc1-c1ccc(Cl)cc1)c1cccnc1Cl | 17% [at 92.7 µM] (inactive) | 
CCCCCCCCCCCCCCCC[N+](C)(C)C |  | 5.31 µM (active)
CCCCCCCCCC(CC)c1ccc(S(=O)(=O)O)cc1 (stereo not given) | 18.7% [at 92.7 µM] (inactive) | 
CC[N+]1(CCOC(=O)C(O)(c2ccccc2)c2ccccc2)CCCCC1 | -0.955% (inactive) | 
COc1cccc2c1[C@]13CCN(CC4CC4)[C@H](C2)[C@]1(OC)CCC(=O)C3 | 6.25% (inactive) | 
Oc1ccc2c3c1O[C@H]1[C@@H](O)C=C[C@H]4[C@@H](C2)NCC[C@@]341 | 0.17% [at 92.7 µM] (inactive) | 
CN[C@@H]1Cc2cccc3[nH]c(=O)n(c23)C1 | 5.58% (inactive) | 
Cc1nc(-c2ccc(-c3ccc(C(=O)N4CCc5cc6c(cc54)C4(CCN(C)CC4)CO6)cc3)c(C)c2)no1 | 11.3% (inactive) | 

Structure (SMILES) | activity change, negative = cytotoxic | Potency
O=[N+]([O-])c1ccc([As](=O)(O)O)cc1 | 12.3% (inactive) | 
CC[C@@H](C(N)=O)N1CCCC1=O | 2.54% (inactive) | 
CCC(=O)OC1CCC2C3CCC4=CC(=O)CC[C@@]4(C)C3CC[C@]12C (stereo not given in full) | -2.4% (inactive) | 
CC(C)N(CCNC(=O)CN1CCCC1=O)C(C)C | 1.16% (inactive) | 
Cc1ccccc1-n1c(Cn2ncc3c(N)ncnc32)nc2cccc(C)c2c1=O | -18.4% (inactive) | 
CC(O)CN1CCN(CC(=O)[O-])CCN(CC(=O)[O-])CCN(CC(=O)[O-])CC1.[Gd+3] (stereo not given) | 2.94% (inactive) | 
CC(=O)N(C)c1cccc(-c2ccnc3c(C(=O)c4cccs4)cnn23)c1 | 2.83% (inactive) | 
C#CC1(O)CCC2C3CCC4=CC(=O)CCC4(C)C3CCC21C (stereo not given) | -11.4% (inactive) | 
C[C@@]12OC(=O)[C@]1([C@@H](O)[C@@H]1C=CCCC1)NC(=O)[C@H]2CCCl |  | 0.0526 µM (active)
CC(Cc1ccc(O)cc1)NCC(O)c1cc(O)cc(O)c1 (stereo not given) | 2.59% (inactive) | 
Cc1cc(O)ccc1Cl | 11.6% (inactive) | 
c1ccc2c(CN3CCNCC3)cccc2c1 | 2.49% (inactive) | 
CCCCCCCCc1ccc(O)cc1 | -16.1% [at 92.7 µM] (inactive) | 
NC1=NC(=O)N2CC12 (stereo not given) | 10% (inactive) | 
CCOC(=O)c1cncn1[C@H](C)c1ccccc1 | 1.14% (inactive) | 
CCOC(=O)Nc1ccc(NCc2ccc(F)cc2)cc1N | 6.91% (inactive) | 
CCOCCOC(C)=O | 10.6% [at 92.7 µM] (inactive) | 
CC(C)(O)C=CC(=O)[C@](C)(O)[C@H]1[C@H](O)C[C@]2(C)[C@@H]3CC=C4[C@@H](C=C(O)C(=O)C4(C)C)[C@]3(C)C(=O)C[C@@]12C |  | 0.0526 µM (active)
Cc1c(C(=O)c2cccc3ccccc23)c2cccc3c2n1[C@H](CN1CCOCC1)CO3 |  | 20.9 µM (active)
COc1ccc(CC2NCCc3cc(OC)c(OC)cc32)cc1OC (stereo not given) | -0.79% (inactive) | 
